The results in this text go back to PubChem BioAssay (NCI).

This is part of a sample that, as a whole, favours compounds with a hit. Of some 79,000 tested, about 15% had one in any assay. A number with no mark means an inactive call. Activity calls are given as the source filed them. Rule as the data show it: active = growth inhibition above about 70%; inactive = the rest.

Assay [1] can be described thus: NCI Yeast Anticancer Drug Screen. Data for the rad50 strain (AID 155).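 Also: 0% = growth of vehicle-only cultures of the same strain.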 Conditions: S. cerevisiae rad50 strain growth inhibition, hits give high values. Put shortly:
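Relative growth inhibition (compound vs vehicle) was measured in yeast with a defined repair-gene alteration.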

Assay [2] in a line: NCI Yeast Anticancer Drug Screen. Data for the mec2-1 strain (AID 157). Conditions: S. cerevisiae mec2-1 strain, hits give high values. The method, boiled down:
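mec2-1 yeast strain, carrying an alteration in DNA damage repair or cell cycle control, was exposed to compounds; growth inhibition was measured relative to vehicle-treated controls.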

The nature of assay [3]: NCI Yeast Anticancer Drug Screen. Data for the sgs1 mgt1 strain (AID 161).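 Also: 0% = growth of cultures given vehicle only.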 The following applies: S. cerevisiae sgs1 mgt1 strain, hits give high values. Put shortly:
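Growth of a repair-deficient yeast mutant was monitored after compound treatment and expressed as inhibition relative to vehicle-treated cultures.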

Assay [4] is described as follows: NCI Yeast Anticancer Drug Screen. Data for the cln2 rad14 strain (AID 165).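 Also: 0% = growth equal to vehicle treated cultures.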 The following applies: S. cerevisiae cln2 rad14 strain, hits give high values. The method, boiled down:
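Yeast carrying cln2 and rad14 alterations (cell cycle control and DNA damage repair) were exposed to compounds. Growth inhibition was measured against vehicle-treated controls.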

A short description of assay [5]: NCI Yeast Anticancer Drug Screen. Data for the bub3 strain (AID 167). Conditions: S. cerevisiae bub3 mutant strain, hits give high values. The method, boiled down: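 Screening used yeast with an engineered genetic alteration affecting cell cycle control. Compound-exposed cultures were compared with vehicle cultures, and reduced growth was taken as inhibition.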
The nature of assay [6]: NCI Yeast Anticancer Drug Screen. Data for the mlh1 rad18 strain (AID 175). The following applies: S. cerevisiae mlh1 rad18 strain growth inhibition, hits give high values. The method, boiled down:
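Growth inhibition of the yeast strain was measured after compound exposure and expressed relative to vehicle-treated controls. The strain carries defined defects in DNA damage repair.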

Where [7] appears, read: at 5.0 µM (retest, dose inferred, filed as 0.5).
The mark [8] stands for this setting: at 50.0 µM (retest, dose inferred, filed as 5.0).

For the molecule `CC(=O)OCC1OC([S-])C(OC(C)=O)C(OC(C)=O)C1OC(C)=O.CC[PH+](CC)CC.CC[PH+](CC)CC.[Au].[Au]` (configuration not stated), the growth inhibition in assay [1] (setting [7]) is 100% (active); in assay [1] (setting [8]) it was 99% (active); in assay [1] (at 50.0 µM), 89.8% (active); in assay [2] (setting [7]) it was 99% (active); in assay [2] (setting [8]), 99% (active); in assay [2] (at 50.0 µM) it was 92% (active). The growth inhibition in assay [3] (setting [7]) is 99% (active); in assay [3] (setting [8]), 99% (active); in assay [3] (at 50.0 µM) it was 92% (active); in assay [4] (setting [7]), 98% (active); in assay [4] (setting [8]), 99% (active); in assay [4] (at 50.0 µM) it was 91.3% (active). For the same molecule, the growth inhibition in assay [5] (setting [7]) is 99% (active); in assay [5] (setting [8]) it was 99% (active); in assay [5] (at 50.0 µM), 89.9% (active); in assay [6] (setting [7]) it was 96% (active); in assay [6] (setting [8]) it was 98% (active); in assay [6] (at 50.0 µM), 90% (active).

Take `CCOCCOC(=O)Cc1ccccc1`: the growth inhibition in assay [1] (setting [7]) was 5%; in assay [1] (setting [8]) it was 42%; in assay [1] (at 50.0 µM) it was 64.3%; in assay [2] (setting [7]), 2%; in assay [2] (setting [8]), 6%; in assay [2] (at 50.0 µM) it was 98.3% (active). Further, the growth inhibition in assay [3] (setting [7]) was -1%; in assay [3] (setting [8]) it was 6%; in assay [3] (at 50.0 µM), 46.9%; in assay [4] (setting [7]), 4%; in assay [4] (setting [8]), 16%; in assay [4] (at 50.0 µM), 55.6%. Also, the growth inhibition is 7% in assay [5] (setting [7]); 12% in assay [5] (setting [8]); 94% (active) in assay [5] (at 50.0 µM); 6% in assay [6] (setting [7]); 19% in assay [6] (setting [8]); 95.5% (active) in assay [6] (at 50.0 µM).

Regarding `CN(C)c1ccc(/C=C/c2cc[n+]3ccsc3n2)cc1`, the growth inhibition is -3% in assay [1] (setting [7]); 69% in assay [1] (setting [8]); 90.8% (active) in assay [1] (at 50.0 µM); 24% in assay [2] (setting [7]); 94% (active) in assay [2] (setting [8]); 88% (active) in assay [2] (at 50.0 µM). For the same molecule, the growth inhibition in assay [3] (setting [7]) is -10%; in assay [3] (setting [8]) it was 93% (active); in assay [3] (at 50.0 µM), 92.2% (active); in assay [4] (setting [7]) it was -5%; in assay [4] (setting [8]) it was 63%; in assay [4] (at 50.0 µM), 72% (active). Also, the growth inhibition in assay [5] (setting [7]) was 8%; in assay [5] (setting [8]), 90% (active); in assay [5] (at 50.0 µM), 96.2% (active); in assay [6] (setting [7]), 2%; in assay [6] (setting [8]), 85% (active); in assay [6] (at 50.0 µM) it was 97.2% (active).

Regarding `O=C(C1C(c2ccccc2)N1C(c1ccccc1)c1ccccc1)C1C(c2ccccc2)N1C(c1ccccc1)c1ccccc1` (configuration not stated), the growth inhibition was -3% in assay [1] (setting [7]); 50% in assay [1] (setting [8]); 72.7% (active) in assay [1] (at 50.0 µM); 23% in assay [2] (setting [7]); 42% in assay [2] (setting [8]); 54% in assay [2] (at 50.0 µM). Also, the growth inhibition is -3% in assay [3] (setting [7]); 77% (active) in assay [3] (setting [8]); 58% in assay [3] (at 50.0 µM); -17% in assay [4] (setting [7]); 6% in assay [4] (setting [8]); 24% in assay [4] (at 50.0 µM). The growth inhibition in assay [5] (setting [7]) was -14%; in assay [5] (setting [8]), 56%; in assay [5] (at 50.0 µM) it was 63.9%; in assay [6] (setting [7]), 7%; in assay [6] (setting [8]) it was 80% (active); in assay [6] (at 50.0 µM), 90.2% (active).

Turning to `N#CC(C#N)=Cc1ccc([N+](=O)[O-])s1`, the growth inhibition was -83% in assay [1] (setting [7]); 98% (active) in assay [1] (setting [8]); 99.6% (active) in assay [1] (at 50.0 µM); -45% in assay [2] (setting [7]); 99% (active) in assay [2] (setting [8]); 99.6% (active) in assay [2] (at 50.0 µM). The growth inhibition is -42% in assay [3] (setting [7]); 98% (active) in assay [3] (setting [8]); 99.2% (active) in assay [3] (at 50.0 µM); -53% in assay [4] (setting [7]); 98% (active) in assay [4] (setting [8]); 98.5% (active) in assay [4] (at 50.0 µM). Also, the growth inhibition in assay [5] (setting [7]) is -66%; in assay [5] (setting [8]) it was 98% (active); in assay [5] (at 50.0 µM), 99.3% (active); in assay [6] (setting [7]), -83%; in assay [6] (setting [8]), 97% (active); in assay [6] (at 50.0 µM), 99.2% (active).

Consider `O=C(CCCC(=O)NNC(=O)Nc1cccc(S(=O)(=O)F)c1)NNC(=O)Nc1cccc(S(=O)(=O)F)c1`, for which the growth inhibition was 1% in assay [1] (setting [7]); 3% in assay [1] (setting [8]); 73.2% (active) in assay [1] (at 50.0 µM); 11% in assay [2] (setting [7]); 20% in assay [2] (setting [8]); 72.3% (active) in assay [2] (at 50.0 µM). Moreover, the growth inhibition in assay [3] (setting [7]) was 3%; in assay [3] (setting [8]) it was -19%; in assay [3] (at 50.0 µM), 80% (active); in assay [4] (setting [7]), -8%; in assay [4] (setting [8]), -8%; in assay [4] (at 50.0 µM) it was 52.7%. In addition, the growth inhibition was -6% in assay [5] (setting [7]); -1% in assay [5] (setting [8]); 84.3% (active) in assay [5] (at 50.0 µM); 9% in assay [6] (setting [7]); 33% in assay [6] (setting [8]); 72.8% (active) in assay [6] (at 50.0 µM).

For the molecule `CC[N-]c1nnnn1CC.[Au+].c1ccc([PH+](c2ccccc2)c2ccccc2)cc1`, the growth inhibition was 99% (active) in assay [1] (setting [7]); 98% (active) in assay [1] (setting [8]); 97.8% (active) in assay [1] (at 50.0 µM); 99% (active) in assay [2] (setting [7]); 98% (active) in assay [2] (setting [8]); 98.4% (active) in assay [2] (at 50.0 µM). Further, the growth inhibition in assay [3] (setting [7]) was 99% (active); in assay [3] (setting [8]), 98% (active); in assay [3] (at 50.0 µM), 97.7% (active); in assay [4] (setting [7]), 97% (active); in assay [4] (setting [8]), 96% (active); in assay [4] (at 50.0 µM) it was 97.2% (active). In addition, the growth inhibition in assay [5] (setting [7]) is 99% (active); in assay [5] (setting [8]), 98% (active); in assay [5] (at 50.0 µM), 97.8% (active); in assay [6] (setting [7]) it was 99% (active); in assay [6] (setting [8]), 97% (active); in assay [6] (at 50.0 µM), 97.2% (active).

Take `CCN(Cc1ccccc1)CC(O)c1ccc(Cl)c(Cl)c1` (configuration not stated): the growth inhibition was -3% in assay [1] (setting [7]); 99% (active) in assay [1] (setting [8]); 9.25% in assay [1] (at 50.0 µM); -1% in assay [2] (setting [7]); 99% (active) in assay [2] (setting [8]); -12.7% in assay [2] (at 50.0 µM). Also, the growth inhibition is -2% in assay [3] (setting [7]); 99% (active) in assay [3] (setting [8]); 20.1% in assay [3] (at 50.0 µM); 2% in assay [4] (setting [7]); 99% (active) in assay [4] (setting [8]); -23.4% in assay [4] (at 50.0 µM). The growth inhibition was 0% in assay [5] (setting [7]); 98% (active) in assay [5] (setting [8]); 70.3% (active) in assay [5] (at 50.0 µM); -1% in assay [6] (setting [7]); 99% (active) in assay [6] (setting [8]); 3.6% in assay [6] (at 50.0 µM).

With `CCC[CH2][Sn]1([CH2]CCC)[O]C(=O)c2cccc(C)c2[O]1`, the growth inhibition in assay [1] (setting [7]) was 86% (active); in assay [1] (setting [8]) it was 96% (active); in assay [1] (at 50.0 µM), 96.7% (active); in assay [2] (setting [7]), 89% (active); in assay [2] (setting [8]), 98% (active); in assay [2] (at 50.0 µM), 97.7% (active). The growth inhibition in assay [3] (setting [7]) is 88% (active); in assay [3] (setting [8]), 94% (active); in assay [3] (at 50.0 µM), 96.3% (active); in assay [4] (setting [7]) it was 86% (active); in assay [4] (setting [8]), 97% (active); in assay [4] (at 50.0 µM) it was 93.3% (active). Besides, the growth inhibition is 88% (active) in assay [5] (setting [7]); 97% (active) in assay [5] (setting [8]); 95.9% (active) in assay [5] (at 50.0 µM); 87% (active) in assay [6] (setting [7]); 95% (active) in assay [6] (setting [8]); 98.2% (active) in assay [6] (at 50.0 µM).
